# Screening data (PubChem)
# Sm TGR inh: inhibitors of Schistosoma mansoni thioredoxin glutathione reductase | Q962Y6 | purified TGR, DTNB reduction, TNB absorbance 405 nm | Potency, µM (series often up to 114 µM), inactives show top-dose activity change, negative = inhibition, most hits filed as inhibitors | hit rate 3% among 360,000; also: potency is read from the fitted curve at half-maximal effect; % is scaled to controls: 0 for no effect and ±100 for the full control effect; nearly all actives have a fitted effect of over 60% in size
#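 Kinetic colorimetric format: TGR-catalysed, NADPH-driven DTNB reduction monitored via TNB absorbance. Enzyme dispensed at 20 nM; compound exposure 15 min at room temperature before reaction start.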
# LmPK inh: blocks Leishmania mexicana pyruvate kinase activity. Q27686. purified LmPK, Kinase-Glo ATP luminescence, 1 h. Potency, µM (top dose mostly 57.5 µM), for inactives: at the top dose activity change, negative = inhibition, hits mostly inhibitors. hit rate 0.37% among 290,000. AID 1721; also: potency is read from the fitted curve at half-maximal effect; % is scaled to controls: 0 for no effect and ±100 for the full control effect
# Target sequence (Q27686 whole entry, looked up): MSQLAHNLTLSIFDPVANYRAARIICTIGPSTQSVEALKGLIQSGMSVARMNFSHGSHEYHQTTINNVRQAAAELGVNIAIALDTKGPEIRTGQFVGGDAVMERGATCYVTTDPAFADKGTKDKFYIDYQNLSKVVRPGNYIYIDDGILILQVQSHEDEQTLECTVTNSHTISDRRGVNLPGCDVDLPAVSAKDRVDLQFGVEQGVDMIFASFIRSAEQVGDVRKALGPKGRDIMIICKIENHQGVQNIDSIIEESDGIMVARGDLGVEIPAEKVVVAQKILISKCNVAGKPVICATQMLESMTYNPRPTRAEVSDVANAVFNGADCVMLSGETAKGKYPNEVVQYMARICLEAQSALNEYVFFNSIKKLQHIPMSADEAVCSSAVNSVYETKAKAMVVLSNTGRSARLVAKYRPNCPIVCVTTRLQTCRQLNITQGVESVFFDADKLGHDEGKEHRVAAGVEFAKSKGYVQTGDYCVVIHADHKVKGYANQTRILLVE
#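 Pyruvate kinase activity monitored as ATP production (luciferase luminescence). Conditions: 0.1 nM enzyme, 0.5 mM PEP, 0.1 mM ADP, 1 h, RT; normalized against uninhibited and no-enzyme wells.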
# Shiga inhibitor: blocks Shiga toxin action in Vero cells. Vero cells, Shiga toxin protein synthesis inhibition reporter. inhibition, % at 38.7 µM. hit rate 9.2% among 290,000. AID 2315; in the data active = inhibition mostly above about 28%, no sharp cut-off; inactive = mostly below about 43%; also: 0% is about no effect
# FBPA Giardia inh: blocks Giardia fructose-bisphosphate aldolase activity | A8B2U2 | purified Giardia FBPA | Potency, µM (top dose mostly 59.6 µM), without a hit: at the highest dose activity, negative = inhibition, most hits filed as inhibitors | hit rate 0.71% among 290,000 | AID 2451; also: potency is read from the fitted curve at half-maximal effect; % is scaled to controls: 0 for no effect and ±100 for the full control effect; nearly all actives have a fitted effect of over 55% in size
#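 Giardia FBPA (40 nM reagent) was preincubated 10 min at RT with compound (up to 57.5 uM final), then substrate plus GAPDH/TPI/NAD/arsenate coupling system with diaphorase/resazurin was added; resorufin fluorescence (525/598 nm) was read after 20 min.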
# CHX counter: counter-screen hit for Shiga toxin inhibitors, cycloheximide | AID 2314 | cell reporter, cycloheximide protein synthesis inhibition counterscreen | hit rate 12% among 300,000 | max response, %; in the data active = max response mostly above about 13%, no sharp cut-off; inactive = mostly below about 14%; also: read at 38.3 µM for the half of the compounds with a filed dose; 0% is about no effect
# TbPYK inhibitor: blocks Trypanosoma brucei pyruvate kinase. Potency, µM (doses to about 76.8 µM), inactives show at the top dose activity, negative = inhibition, hits mostly inhibitors. AID 624173. hit rate 0.12% among 410,000. TbPYK enzyme, Kinase-Glo Plus ATP luminescence, 45 min. Q57TT1; also: potency is read from the fitted curve at half-maximal effect; % is scaled to controls: 0 for no effect and ±100 for the full control effect; nearly all actives have a fitted effect of over 50% in size
#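 Luminescence from Kinase-Glo Plus, added after a 45-minute room-temperature reaction, served as the end-point read-out. The enzyme and substrate were preincubated with compound before ADP (130 uM final) initiated turnover. Concentration-effect curves came from normalized qHTS data.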
# * marks the source's active call; other numbers are inactive results; u = inconclusive; x = no result given. This is one part of a sample in which hits are shown more often than they occur. Unless noted, calls follow the shape of the dose curve; as a rule, active = well fitted curve in the direction sought with a large enough effect; inconclusive = small, poorly fitted or top-dose-only effect, or another doubt; inactive = no such curve, though single readings can be large; an effect the other way counts as inactive or inconclusive.
SMILES,Sm TGR inh,LmPK inh,Shiga inhibitor,FBPA Giardia inh,CHX counter,TbPYK inhibitor
CCOC(=O)N1CCN(C(=O)c2ccc(OCC)cc2)CC1,-35%,0%,-3,-20%,-6,0%
CCc1ccccc1-n1c(SCC(=O)Nc2ccc(C)cc2)nc2n[nH]c(C)c2c1=N,3%,x,x,x,x,0%
O=C(Nc1ccc2c(c1)OCO2)Nc1ccc(Cl)cc1Cl,-8%,2%,64*,3%,28*,x
Cc1ccc(-c2cc(C(=O)N3CCN(c4ccccc4O)CC3)c3ccccc3n2)o1,u,-6%,66*,x,35*,-8%
O=C(c1ccco1)N1CCN(c2nnc(-c3ccccc3)c3ccccc23)CC1,-39%,-6%,-8,-1%,-4,-1%
Cc1ccccc1C(=O)O/N=C(\N)Cc1cccs1,2%,-12%,95*,1%,88*,1%
Cc1nc(NC(=O)c2ccccc2)nc2cc3c(cc12)OCO3,-5%,-15%,92*,-2%,46*,-6%
Cc1ccc(/C(O)=C2/C(=O)C(=O)OC2c2ccc(Cl)cc2)cc1 (stereo not drawn),-22%,5%,20,15%,24*,7%
COc1ccccc1CNC(=O)Nc1cccs1,54%,6%,63,6%,19*,u
CCS(=O)(=O)Nc1cccc(C2=NN(C(C)=O)C(c3cccs3)C2)c1 (stereo not drawn),1%,-5%,5,2%,1,0%
COc1ccc(OC)c(C(=O)c2coc3ccc(O)cc23)c1,-1%,10%,103*,-10%,25*,5%
CC(=O)N(C)c1ccc(N=Cc2c(O)ccc3ccccc23)cc1,u,-4%,25*,-20%,17*,-3%
COc1ccc(NC(=O)c2cc(C3CCCCN3C(=O)c3cc(C(C)(C)C)nn3C)on2)c(C)c1 (stereo not drawn),x,x,x,x,x,2%
Cc1noc(C)c1-c1nccc(N(C)C)n1,x,x,x,4%,x,x
CCOC(=O)C1=C(C)NC(=O)NC1c1ccc(-c2ccccc2F)o1 (stereo not drawn),u,1%,12,3%,9,-19%
CCOc1ccc(-n2c(=O)c3c(C)c(C)sc3n(Cc3cc(=O)n4cc(Cl)ccc4n3)c2=O)cc1,10%,x,x,x,x,-4%
Fc1ccc(/C=C/c2nnc(-c3cccs3)o2)cc1,2%,1%,75*,9%,31*,0%
O=C(CSc1nnc(Cc2ccccc2)o1)Nc1ccc2c(c1)OCO2,6%,6%,28,-10%,38*,-12%
CCc1nc2ccc(C(=O)NCc3ccc4c(c3)OCO4)cn2c1N(C)CCC(C)C,x,x,x,x,x,3%
CCOc1ccc(C2=Nn3c(CC)nnc3SC2)cc1,-22%,x,x,x,x,-13%
COc1ccccc1Cc1c(-c2ccccc2)nc2ccc(Cl)cn12,x,x,x,x,x,5%
Cc1cc(OCC(=O)Nc2nc3c(s2)CCCC3)cc(C)c1Cl,-6%,x,x,x,x,1%
COCCNC(=O)C(c1ccc(F)cc1)N(C(=O)CCC(=O)Nc1ccccn1)c1cccc(C)c1 (stereo not drawn),0%,-1%,-9,10%,-9,-5%
COc1ccc(Oc2ccccc2C#N)cc1,-3%,1%,51,-5%,7,-4%
COc1ccc(CNC(=O)c2oc3c(c2C)-c2nn(Cc4ccccc4Cl)cc2CC3)cc1,-8%,x,x,x,x,2%
SMILES,Sm TGR inh,LmPK inh,Shiga inhibitor,FBPA Giardia inh,CHX counter,TbPYK inhibitor
CCOc1cccc(/C=N/NC(=O)c2cc(C3CC3)[nH]n2)c1O,-27%,2%,2,-26%,18*,-10%
O=C(Nc1nccs1)c1ccccc1N=Cc1ccccc1,12%,5%,48*,-3%,25*,-15%
Cc1ccc(NC(=O)OCc2cccs2)cc1,0%,-5%,81*,2%,22*,x
Cc1ccc(C(=O)Nc2cc3c(oc2=O)CCCC3=O)cc1,-16%,-3%,75*,2%,45*,0%
COc1c(Cl)cc(Cl)cc1C(=O)Nc1cccc(-c2nc3ccccc3o2)c1C,-9%,x,x,x,x,-1%
Cc1cc(=O)c(C(=O)O)nn1-c1ccccc1Cl,9%,-10%,-4,3%,-3,3%
O=C(Nc1cccc(C(F)(F)F)c1)c1cc2nc(-c3ccc4c(c3)OCO4)cc(C(F)(F)F)n2n1,14%,x,x,x,x,-2%
